Experimental findings from PubChem BioAssay (NCATS) are described below.

Results filed as inconclusive are left out. A number with no mark means an inactive call. Calls of active or inactive are those of the source. Calls follow the shape of the dose curve; as a rule, active = well fitted inhibition curve with a large enough effect; inconclusive = small, poorly fitted or top-dose-only effect; inactive = flat fitted curve, though single readings scatter.
% is scaled to controls: 0 for no effect and ±100 for the full control effect; potency is read from the fitted curve at half-maximal effect.

This assay has as its system HEK293. Briefly: Cytotoxic Profiling of Annotated Libraries Using Quantitative High-Throughput Screening (AID 1296008). Also: nearly all actives have a fitted effect of over 60% in size. Conditions: Five cell lines viability, CellTiter-Glo ATP luminescence, 48-72 h; max response: stronger effect = lower value. Summed up: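 Compounds were pin-transferred onto cells and incubated 48 or 72 hr at 37 degree Celsius, 95% humidity. CellTiter-Glo was added, plates sat 10 min at room temperature, then ATP-coupled luminescence was imaged as the viability read-out.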
(In ATP-based viability assays light output follows the ATP content of the culture.)
In the case of `C=C1C(=O)O[C@@H]2C3C(=C(C)[C@@H](O)[C@@H](OC(=O)/C(=C/C)COC(C)=O)[C@@H]12)C(=O)[C@H]1O[C@@]31C` (stereo not given in full), the Potency is 1 µM (active). With `Cc1ccc(C(=O)Nc2ccc(CN3CCN(C)CC3)c(C(F)(F)F)c2)cc1C#Cc1cnc2[nH]ncc2c1`, the Potency is 5.8 µM (active). As to `CCOC(=O)[C@@]1(CCCCCCOc2ccc(Cl)cc2)CO1`, the Potency is 8.31 µM (active). Consider `CC(/C=C/C(=O)NO)=C\[C@@H](C)C(=O)c1ccc(N(C)C)cc1`, for which the Potency is 1.16 µM (active).

Turning to `C#CCCCn1cc(-c2cccc3c2N[C@H](C)CC(=O)N3)cn1`, the max response is -13.5%. Consider `C=CC(=O)Nc1ccc2ncnc(Nc3cccc(Br)c3)c2c1`, for which the Potency was 20.6 µM (active). As to `CCCC1(CCC)CCC2(CCN(CCCN(CC)CC)C2)CC1`, the Potency was 1.84 µM (active). Regarding `N#Cc1ccc(Nc2nc(-c3ccc(O)cc3O)cs2)cc1C(F)(F)F`, the Potency is 3.26 µM (active).

Consider `CCc1cc(C(N)=O)ccc1-n1nc(C(C)C)c2c(-n3cnc(-c4cnn(C)c4)c3)ccnc21`, for which the max response was -117%.

As for `Nc1nc(O)c(C2=C3C(=Nc4ccccc43)C(=O)NCC2)[nH]1`, the max response is -2.48%. Consider `C=CC(=O)Nc1cccc(Nc2nc(Nc3ccc(NC4CN(CCF)C4)cc3OC)ncc2C(F)(F)F)c1`, for which the Potency was 8.2 µM (active).

As for `FC(F)(F)c1ccc(/C=C/c2nc(COc3ccc(CCCCn4ccnn4)cc3)co2)cc1`, the Potency is 0.0291 µM (active). In the case of `COc1cc(O)cc(OC2OC(CO)C(O)C(O)C2O)c1` (stereo not given), the max response was 0.556%. Same read-out and setting: the result for `CN[C@@H]1[C@H](O[C@H]2[C@H](O[C@@H]3[C@@H](O)[C@H](O)[C@@H](N=C(N)N)[C@H](O)[C@H]3N=C(N)N)O[C@@H](C)[C@]2(O)CO)O[C@@H](CO)[C@H](O)[C@H]1O` reads -16.2%. Consider `CC(C)NCCCn1c(Sc2cc3c(cc2I)OCO3)nc2c(N)ncnc21`, for which the Potency was 0.184 µM (active). Consider `O=c1cc(NCCCN[C@@H]2CCOc3c(Br)cc(Br)cc32)[nH]c2ccsc12`, for which the Potency was 5.8 µM (active). In the case of `COC1=CC(=O)C[C@@H](C)[C@@]12Oc1c(Cl)c(OC)cc(OC)c1C2=O`, the max response was -102%. Turning to `COC(C)(C)CCn1nc(Nc2c(C)cccc2C)c2cnc(Nc3ccc(OCCN4CCCC4)c(F)c3)nc21`, the Potency was 7.31 µM (active).

Consider `CCNC(=O)c1noc(-c2cc(Cl)c(O)cc2O)c1-c1ccc(OC)cc1`, for which the Potency is 0.206 µM (active).

As for `COc1ccc(N(C(=O)Nc2c(C)cccc2C)c2cc(Nc3ccc(N4CCN(C)CC4)cc3)ncn2)c(OC)c1`, the Potency was 14.6 µM (active).

Regarding `COc1cc(O)c2c(c1)C1OC1C[C@H](O)[C@H](O)C(=O)/C=C\C[C@H](C)OC2=O` (stereo not given in full), the Potency is 3.66 µM (active).

Consider `C=C1CC[C@@H]2[C@](C)(CO)[C@H](O)CC[C@@]2(C)[C@@H]1C/C=C1/C(=O)OCC1O` (stereo not given in full), for which the Potency is 7.31 µM (active). For `O=C(Nc1ccc(Cl)cc1)C1CCCN(C(=O)c2cccc(-c3ccco3)c2)C1` (stereo not given), the Potency was 18.4 µM (active). `C=C(C)Cn1c(SCC(=O)c2cccs2)nc2sc3c(c2c1=O)CCCC3`: the Potency is 1.64 µM (active). `CC#CC(=O)Nc1ccc2ncnc(Nc3cccc(Br)c3)c2c1`: the Potency was 3.66 µM (active). Still for that read-out and setting: the result for `Cc1cc(-c2nc(-c3ccc(OC(F)(F)F)cc3)no2)nn1Cc1ccnc(N2CCN(C3CC3)CC2)c1` reads 0.0065 µM (active). Still for that read-out and setting: then `CC(C)S(=O)(=O)NC[C@H](C)c1ccc(-c2ccc(CCNS(C)(=O)=O)cc2)cc1`, with 5.8 µM (active); and `O=C(Cc1cccc(OC(F)(F)F)c1)Nc1ccc(CCCCc2nnc(NC(=O)Cc3ccccn3)s2)nn1`, with 16.6 µM (active); and `C=C(C)C(=O)OC1CC2(C)OC(=CC2=O)C(=C)CC2OC(=O)C(=C)C12` (stereo not given), with 0.718 µM (active). Same read-out and setting: then `Cc1nnc(C[C@@H]2C=C(c3ccc(Cl)cc3)c3ccccc3-n3c(C)nnc32)o1`, with 1.16 µM (active); and `COC(=O)Nc1cc(Nc2cc(NC3CC3)c3ncc(C#N)n3n2)c(Cl)c(N2CCN(C)CC2)c1`, with 1.32 µM (active). `CC1(C(=O)Nc2ccc(F)nc2)CCCN1c1nc(Nc2cc(C3CC3)[nH]n2)c2cccn2n1` (stereo not given): the Potency was 5.17 µM (active).

Consider `C=C[C@@]12COC(=O)C(=C)[C@@H]1[C@@H](O)[C@H](C(=C)C(=O)OC)[C@@H](O)C2`, for which the max response was -86.5%. As to `Cc1csc2c(N[C@@H](C)CN3CCN(S(=O)(=O)c4ccc(Cl)c(Cl)c4)CC3)ncnc12`, the Potency is 0.366 µM (active).

Take `CN1CCC(NC(=O)c2cc(-c3c(O)cc(O)cc3Oc3ccc([N+](=O)[O-])cc3)on2)CC1`: the Potency was 0.206 µM (active).
